Assay outcomes from PubChem.
Pf Dd2 growth: qHTS Primary assay for Inhibitors of Plasmodium falciparum Dd2 growth in vitro. P. falciparum Dd2 growth, SYBR Green, 72 h. Potency, µM (series often up to 28.9 µM), inactives show top-dose activity, negative = inhibition, most hits filed as inhibitors. actives 4.3% (n = 120,000); active = well fitted inhibition curve with a large enough effect;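 also: plate controls were DMSO vehicle for no effect and reference drug for full effect; nearly all actives have a fitted effect of over 65% in size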
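Readout: SYBR Green fluorescence, 485 nm excitation, 535 nm emission, after ~16 h lysis at 37C. Before that, Dd2-infected red cells (2.5% hematocrit) grew 72 h with compound, 29 uM top final concentration.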
An asterisk follows results filed as active; i = inactive; [ ] = dose if it differs, or a comment. Shown is part of a subset that was picked to be rich in hits. Potency is read from the fitted curve at half-maximal effect.

SMILES	Pf Dd2 growth
CN(Cc1ccccc1)Cc1ccccc1C(F)(F)F	-15.5%[44.1 µM]
CN(C)CCNc1cc2c(cn1)NCCN(Cc1ccccc1)C2	i
CC(=O)Nc1cccc(-c2ccnc(-c3nnc(C)n3CCc3ccccc3)c2)c1	7.94µM*
Cc1ccc(S(=O)(=O)N2CCCC(Cn3cnc4cccnc43)C2)cc1C (stereo not drawn)	-4.3%
O=C(CCNc1c(-c2ccc(F)cc2)nc2cnccn12)N1CCCCC1	-18.5%
O=C(NCc1nnc2cc(-c3nc(C4CC4)no3)ccn12)C1CC1	-24.2%
Cn1ncc(N2CCC(NC(=O)C3CCC3)CC2)cc1=O	9.1%
CC(=O)Nc1cccc(-c2cc(-c3ccncc3)c3cncn3c2)c1	i
CCCn1cc(CN2CCc3nc(NC)nc(C(=O)N4CCCC4)c3C2)c(C)n1	-4.2%
Cc1ccc(C(=O)N2CCC(Oc3ccccc3-c3nc(-c4ccncc4)no3)C2)cn1 (stereo not drawn)	i
O=c1c2cc(-c3ccc(F)cc3)nn2ccn1CC(O)c1ccc(F)cc1 (stereo not drawn)	i
Cc1ccc(-c2ccccc2CN)cc1Cl	11.2µM*
O=C([C@@H]1C[C@H](Oc2cccnc2)CN1S(=O)(=O)c1ccccc1)N1CCOCC1	-19.2%
O=C(N[C@H](c1cccs1)C1CC(O)C1)c1cnn2cc(CCO)cnc12 (stereo partly drawn)	0.9%
CC(C)(C)CC(=O)N1CCn2c(nnc2[C@@H]2C[C@@H](O)CN2Cc2ccccc2)C1	i
CCOc1cccc(CNCCCSc2nnnn2C)c1	-4.3%
NCc1ccc(-c2ccc(F)cc2)cc1	10µM*
COc1cc2c(cc1OC)C(CNC(=O)Nc1ccc(C)cc1)N(C(=O)NC(C)C)CC2 (stereo not drawn)	-9.8%
Cc1ccccc1Nc1c(-c2ccc(Br)cc2O)nc2sccn12	2.51µM*
CC(C)NC(=O)N[C@H]1C[C@@H](Cc2cc(CCO)on2)C1(C)C	-10.5%[44.1 µM]
Cc1nc(-c2ccc(F)cc2)n(CC(=O)Nc2ccc(C(C)C)cc2)c(=O)c1CCO	7.08µM*
CC(O)c1cc2n(n1)CCN(CCS(=O)(=O)c1ccccc1)C2 (stereo not drawn)	-7.8%
Cc1occc1C(=O)N1C[C@@H](C(=O)O)C[C@H](C(=O)NCc2ccccn2)C1	-15.9%
CCCCNC(=O)C1CCCN(C2CCN(Cc3ccncc3)CC2)C1 (stereo not drawn)	-27.9%
Cc1ccc(NC(=O)Cn2c(-c3ccc(F)cc3)nc(C)c(CCO)c2=O)c(Cl)c1	i
SMILES	Pf Dd2 growth
Cc1ccccc1S(=O)(=O)N1CCCC(Cc2noc(-c3cnccn3)n2)C1 (stereo not drawn)	21.6%
Cc1ccc2oc([C@H]3CCN(Cc4ccc(N(C)C)cc4)C3)nc2c1	i
O=C(CC1N=C2c3ccccc3N=C(SCC(=O)Nc3cccc(C(F)(F)F)c3)N2C1=O)NCc1cccs1 (stereo not drawn)	12.6µM*
CC(C)(C)OC(=O)N1CCC(c2c(C(=O)N3CCN(c4ccc(Cl)cc4)CC3)cnn2-c2ccc(F)cc2F)CC1	11.2µM*
COC(=O)c1c(NC(=O)COc2cc(C)ccc2C(C)C)sc2c1CCC(C)C2 (stereo not drawn)	24.2%
OCC1CCCCN1CCNc1nccc(-c2cccnc2)n1 (stereo not drawn)	-29.8%
Cc1ccn2c(Nc3ccc4c(c3)OCCO4)c(-c3ccccc3O)nc2c1	11.2µM*
O=C(CCc1cc2n(n1)CCCNC2)Nc1ccccc1CCc1ccccn1	12.8%
O=C(c1ccc2c(c1)N(Cc1ccc(Cl)cc1)C(=O)c1ccccc1S2=O)N1CCCCC1 (stereo not drawn)	-11.4%
COCCN1CC2CN(C(=O)CCCc3ccccc3)CC(C1)O2	11.2µM*
O=C(C1CC2(CCNCC2)CN1)N1CCN(c2nc3ccccc3o2)CC1 (stereo not drawn)	25.2%
CCCc1noc(-c2cccn3c(CNC(=O)c4ccccc4Cl)nnc23)n1	i
CC(=O)N1CCc2cc(Br)cc(S(=O)(=O)N3CCC(C(=O)N(C)c4cc(C)ccc4C)CC3)c21	-9.3%
CCCN1CCN(CCCNC(=O)c2cc3c(s2)-c2ccccc2OC3)CC1	i
Cc1ccc(OCC(=O)NCCC2CCN(C(=O)Nc3ccccc3C)CC2)cc1	-18.7%
C[C@@H](NC(=O)C1CC1)c1onc(-c2ccc(Cl)cc2)c1C(=O)O	-13.6%[44.1 µM]
CCN(CC)S(=O)(=O)c1ccc2oc(C(=O)Nc3ccc(Br)cc3F)c(C)c2c1	1.1%
Cc1cc2nc3n(c(=O)c2n1CC(=O)Nc1cccc(Cl)c1)CCC3	i
CNC(=O)[C@@H](c1ccc(Cl)cc1)N1CCC[C@H]1C(=O)NCCOC	8.7%[44.1 µM]
COc1ccc(S(=O)(=O)N2CCCCC2)cc1C(=O)Nc1cccc(C(F)(F)F)c1	i
COCCN1C(=O)c2ccccc2C(C(=O)NCCc2ccc(F)cc2)C12CCCC2 (stereo not drawn)	i
Cc1cc2nc(CO[C@H]3CN(C4CCOCC4)C[C@H]3F)[nH]c2cc1C	i
CCOC(=O)Cc1csc(NC(=O)C2CC(=O)N(c3n[nH]c4cccc(F)c34)C2)n1 (stereo not drawn)	-0.9%
c1ccc(Cn2ccnc2C2CCN(c3ncnc4ccsc34)CC2)nc1	-1.8%
Cn1c(Cn2ccnc2)nnc1C1CCCN(C(=O)c2ccc(CO)o2)C1 (stereo not drawn)	2.0%
SMILES	Pf Dd2 growth
O=C(Cc1ccc(Cl)cc1)N1CCC2(CC1)CN(C1CCC1)CC2CO (stereo not drawn)	8.91µM*
CC(=O)N1C[C@@H]2CCCN3CCC[C@@H]([C@H]23)[C@H]1CCCC(=O)NCCC(C)C	-15.0%
O=C(c1nc(-c2ccc(Cl)cc2)c2ccccn12)N1CCCC1	11.2µM*
CCOC(=O)C1CCN(CCC(=O)Nc2ccc(OC)cc2)CC1	82.6%
O=C(NCCN1CCOC1=O)c1cn(Cc2ccccc2C(F)(F)F)nn1	2.2%
O=C(c1ccccc1)N1CCC2(CC(c3cccc(C(F)(F)F)c3)=NO2)C1 (stereo not drawn)	-8.8%
Cc1ccc(OCC(=O)Nc2ccc3nc(Nc4cccc(Cl)c4)cc(C)c3c2)cc1	35.8%
COc1ccc(OC)c(C2NC(=O)NC(C)=C2C(=O)Nc2ccc(F)cc2)c1 (stereo not drawn)	-12.3%
CC(C)CC(=O)N1CCCCCNC(=O)CC1c1ccccc1 (stereo not drawn)	-13.9%
Cc1ccc(C(=O)Nc2ccc3c(N4CCOCC4)ncnc3c2)cc1F	-19.2%
CC(C)CN1CCNC(=O)C1CC(=O)O (stereo not drawn)	1.2%
COCCC(=O)N1CCC2(CC1)CC(Cc1nc(-c3ccncc3)no1)CCO2 (stereo not drawn)	-7.2%
O=C(c1ccc(F)cc1)N1CCC(OC2CCN(Cc3ccccc3)CC2)CC1	11.2µM*
Oc1ccccc1-c1cnc2n[nH]c(-c3ccc4c(c3)OCO4)c2n1	11.2µM*
CCc1noc(CN2CCOc3c(O)cc(-c4ccccc4C)cc3C2)n1	i
CCCN(CCC)C(=O)C1CCN(c2ncnc3c2nc2n3CCCCC2)CC1	-20.1%
